Bioassay records from PubChem BioAssay.
D2 antag: HTS Assay for Allosteric Antagonists of the Human D2 Dopamine Receptor: Primary Screen for Antagonists; D(2) dopamine receptor (Homo sapiens), P14416; HEK293 TREx D2 cells, calcium flux, dopamine EC80; inhibition, % at 10 µM; actives 2% (n = 340,000); AID 485344, 2010; in the data active means inhibition above about 30%; inactive means below that, where a call was filed; further: 0% is about no effect
Target sequence (P14416 whole entry, looked up): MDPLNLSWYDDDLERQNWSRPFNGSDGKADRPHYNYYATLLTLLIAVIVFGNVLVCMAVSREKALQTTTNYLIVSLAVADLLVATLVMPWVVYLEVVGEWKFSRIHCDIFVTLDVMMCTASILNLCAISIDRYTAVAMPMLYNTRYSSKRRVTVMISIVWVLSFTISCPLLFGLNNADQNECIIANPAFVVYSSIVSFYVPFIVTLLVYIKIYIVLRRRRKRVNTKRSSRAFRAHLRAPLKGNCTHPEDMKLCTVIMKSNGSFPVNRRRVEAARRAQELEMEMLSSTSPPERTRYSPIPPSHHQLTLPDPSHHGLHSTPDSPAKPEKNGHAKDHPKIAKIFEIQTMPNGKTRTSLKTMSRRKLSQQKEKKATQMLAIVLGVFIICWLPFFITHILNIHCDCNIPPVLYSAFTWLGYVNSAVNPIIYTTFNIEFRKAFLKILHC
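Overnight-induced (tetracycline, 30 C) HEK293 T-REx cells carrying force-coupled D2 receive a no-wash calcium dye, then compound, then EC80 dopamine at 180 s; signals are read kinetically throughout.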
D2 PAM-1: HTS Assay for Positive Allosteric Modulators of the Human D2 Dopamine Receptor: Primary Screen for Potentiators; D(2) dopamine receptor (Homo sapiens), P14416; HEK293 T-REx D2, calcium flux, EC20 dopamine potentiation; potentiation, % at 10 µM; actives 0.34% (n = 340,000);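 active means potentiation over 3 SD above the plate norm, cut at about 30% in these data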; further: 0% is about no effect
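Tetracycline-induced HEK293 T-REx cells force-coupled to calcium signalling expressed D2; compounds were pin-added after a 10 s baseline, read kinetically 180 s, then an EC20 dopamine challenge followed with a further 180 s calcium read.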
D2 ag-1: Beta-Arrestin HTS for Positive Allosteric Modulators of the Human D2 Dopamine Receptor: Agonists; DiscoveRx PathHunter D2 beta-arrestin, luminescence, 90 min; 100% = 57 uM dopamine signal; activation, % (no concentration beside the values); D(2) dopamine receptor (Homo sapiens), P14416; actives 0.084% (n = 360,000); in the data active means activation above about 40%; inconclusive means between about 15% and that limit
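Agonist mode: compounds alone added to overnight-plated D2 PathHunter cells for 90 min at 37 C, with 57 uM final dopamine (EC100) defining full response. Beta-arrestin recruitment detected by chemiluminescent reagent, read after 1 h at ambient temperature.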
D2 ag-2: HTS Assay for Allosteric Agonists of the Human D2 Dopamine Receptor: Primary Screen for Agonists | D(2) dopamine receptor (Homo sapiens), P14416 | HEK293 T-REx D2 cells, calcium flux agonist mode | activation, % at 2 µM | actives 0.53% (n = 340,000) | AID 485358, 2010;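 active means activation over 3 SD above normal in the single-dose calcium agonist read, cut at about 30% in these data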; further: 0% is about no effect
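Agonism scored from kinetic calcium signal (1 read/sec, 180 s) following compound pin transfer, after a 10 s baseline. Cells: HEK293 Trex line expressing inducible D2 receptor coupled to calcium, dye-loaded after overnight culture at 30 C.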
D2 PAM-2: Beta-Arrestin HTS for Positive Allosteric Modulators of the Human D2 Dopamine Receptor: Potentiators; D(2) dopamine receptor (Homo sapiens), P14416; DiscoveRx D2 beta-arrestin cells, luminescence, 90 min; 100% = 57 uM dopamine signal; potentiation, % (no concentration beside the values); actives 0.23% (n = 360,000); AID 624464, 2012; in the data active means potentiation above about 50%; inconclusive means mostly about 30% to 49%
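D2 cells co-treated with compound plus 50 nM dopamine (EC20) for 90 min at 37 deg C to detect potentiation. Beta-arrestin recruitment was read as enzyme-fragment luminescence after 1 h at ambient temperature. Full response was set by 57 uM dopamine.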
Numbers without * were called inactive; ? = inconclusive; nt = no result given. A selection: hits, their analogues and other compounds. The true share with any hit is near 2.4%.

SMILES	D2 antag	D2 PAM-1	D2 ag-1	D2 ag-2	D2 PAM-2
CCc1ccc(-c2cc(C)no2)cc1S(=O)(=O)NCCN1CCC(C)CC1	6	-17	-4	0	-38
CN1CCN(S(=O)(=O)c2cccc(C(=O)Oc3ccc(C(C)(C)C)cc3)c2)CC1	34*	5	-1	1	-7
Cc1cc(NC(=O)c2ccc(Cn3cc([N+](=O)[O-])cn3)o2)no1	nt	nt	-1	nt	-5
COc1ccc(Nc2nc(CC(C)=O)ns2)cc1	10	-3	-2	1	-5
Cc1nc2ccc(-c3nc4ccccc4o3)cc2[nH]1	-10	-2	-1	1	0
CC(CCc1ccccc1)NC(=O)c1ccccc1 (stereo unspecified)	nt	-8	-3	nt	-5
COC(=O)c1cnn(-c2ccc(C)c(C)c2)c1-n1cccc1	30*	13	-3	0	-2
c1ccc2c(c1)OC(CCCN1CCCCC1)c1ccccc1S2 (stereo unspecified)	87*	-28	-5	1	-31
CC(=O)Nc1ccc(S(=O)(=O)N2CCN(c3ccc(C)c(C)c3)CC2)cc1	nt	-6	nt	1	nt
Cc1cccc(CN2CCN(C(c3ccccc3)c3ccc(Cl)cc3)CC2)c1 (stereo unspecified)	31*	-22	-6	-2	-24
COc1ccc(OC)c(CCNc2ncnc3onc(C)c23)c1	nt	4	nt	1	nt
Cc1ccc(OCC(=O)Nc2ccc3nc(SCC(=O)N4CCOCC4)sc3c2)cc1C	nt	-9	nt	0	nt
Cc1ccc(N2CCN(C(=O)c3c4c(nc5ccccc35)C(=O)N(C3CCCCC3)C4)CC2)c(C)c1	nt	-1	nt	-1	nt
CCc1ccc(NC(=O)CC2C(=O)N(c3cccc(C)c3)C(=O)N2CCC(C)C)cc1 (stereo unspecified)	nt	-4	nt	0	nt
CCN(C(=O)c1cn(CC(C)C)c(=O)c2cc(OC)c(OC)cc12)c1cc(OC)ccc1OC	nt	-8	nt	2	nt
CCN(CC)c1ccc2cc(-c3nc4sc5c(c4c(=O)[nH]3)CCC(C(C)(C)C)C5)c(=O)oc2c1 (stereo unspecified)	nt	0	nt	-1	nt
COc1ccccc1C(=O)Nc1ccnn1C1CCN(CCCC2CCCC2)CC1	31*	-10	2	0	-34
O=C(C[n+]1ccccc1)Nc1cc(C(F)(F)F)ccc1Cl	2	4	-2	-1	-44
COc1ccc(CCNC(=O)C(NS(=O)(=O)c2ccc3c(c2)CCN3C(C)=O)C(C)C)cc1OC (stereo unspecified)	5	32*	nt	0	nt
COc1ccc(OC)c(NC(=O)c2nnn(CC(=O)Nc3ccc(C(C)C)cc3)c2N)c1	nt	4	nt	nt	nt
CC(C)c1ccc(N=c2c([N+](=O)[O-])nn(-c3ccc4c(c3)OCCO4)n2O)cc1	-14	-3	6	0	71*
Cc1ccc(C)c(-c2nnc(NC(=O)Cc3ccc(F)cc3)o2)c1	11	-24	0	0	-14
COc1ccccc1N1CCN(C(=O)c2ccoc2C)CC1	35*	-6	0	1	-5
COc1ccc(NCC(=O)N/N=C/c2c(C)nn(Cc3ccccc3)c2Cl)cc1	31*	-4	1	-1	0
CCOC(=O)c1c(C)oc2c1c1c(c3ccccc32)OCN(Cc2cccnc2)C1	-4	1	?	0	113*
SMILES	D2 antag	D2 PAM-1	D2 ag-1	D2 ag-2	D2 PAM-2
Cc1[nH]c(=O)c(C#N)c(C)c1Br	nt	41*	-2	nt	11
COc1ccc(NC(=O)CN2CCN(c3ccccc3F)CC2)c(OC)c1	nt	-22	nt	nt	nt
O=C(NC1=NCCS1)c1cccc(S(=O)(=O)N2CCOCC2)c1	34*	-8	0	0	-4
Cc1ccc2c(=O)cc(C(=O)Nc3sc4c(c3C(=O)NCC3CCCO3)CCCC4)oc2c1C (stereo unspecified)	nt	-8	nt	0	nt
COc1ccc(C(=O)NC2(C(F)(F)F)C(=O)NC(C)=C2C#N)cc1 (stereo unspecified)	nt	16	nt	0	nt
Cc1onc(-c2ccccc2)c1C(=O)OCC(=O)Nc1ccc(Cl)cc1	37*	-4	3	0	3
CCN(CC)CCn1c(NCc2ccc(OC)cc2)nc2ccccc21	75*	-38	-3	0	-30
O=C(CSc1nnc(NC(=O)c2c(F)cccc2F)s1)NCC1CCCO1 (stereo unspecified)	74*	-13	1	1	9
Cc1ccc(NC(=O)c2nc(S(=O)(=O)Cc3ccc(F)cc3)ncc2Cl)cc1C	nt	-7	nt	2	nt
NC(N)=NCCCC(NC(=O)c1ccccc1)C(=O)Nc1ccc([N+](=O)[O-])cc1 (stereo unspecified)	75*	-12	-5	-1	-5
CCN(C(=O)c1cc2c(=O)oc3ccccc3c2s1)c1ccc(C)c(C)c1	nt	6	nt	0	nt
CCOC(=O)c1c(C)[nH]c(C)c1S(=O)(=O)Nc1ccc(CN2CCCCC2)cc1	-8	-6	-2	0	-28
O=C(CCc1ccc(Oc2cc([N+](=O)[O-])cc([N+](=O)[O-])c2)cc1)Nc1cccc(Cl)c1	-6	-3	?	-1	64*
CN(C)S(=O)(=O)c1cc(NC(=O)CN2CCN(c3ccc(O)cc3)CC2)ccc1Cl	1	-18	11	13	-16
Cc1ccc(OCCCCN2CCC(C)CC2)cc1	49*	-21	2	1	-16
CCN(CCNC(=O)c1ccc(CSc2nc3ccncc3[nH]2)cc1)c1ccccc1	nt	nt	0	nt	-6
COc1ccccc1NS(=O)(=O)c1ccc(C)c(C(=O)NC2CCN(Cc3ccccc3)CC2)c1	77*	-19	-4	0	-41
CC1CCCN(c2cc(N(C)CCO)c([N+](=O)[O-])c3nonc23)C1 (stereo unspecified)	-7	40*	-2	0	-5
CCOc1ccc(-n2c(Cc3cc(=O)[nH]c(=O)[nH]3)nnc2SCC)cc1	40*	-2	-4	0	-11
O=C(CCN1CCN(S(=O)(=O)c2ccc(Cl)cc2)CC1)Nc1ccc(F)cc1	nt	11	-1	nt	-8
COc1cc(/C=N/NC(=O)C(=O)NCc2cccnc2)ccc1O	6	-20	-4	-1	-16
COc1ccc(C2C(=O)N(C3CCC(C)CC3)CC(=O)N2CCc2ccccc2)cc1OC (stereo unspecified)	nt	-9	nt	0	nt
Cc1ccccc1Cn1c(Oc2ccccc2F)nc2c1c(=O)n(C)c(=O)n2C	nt	-6	nt	1	nt
CCCN(Cc1nnc(-c2cccs2)o1)C(=O)CN1C(=O)NC2(CCCCC2)C1=O	31*	2	-2	1	-1
C=CCN1CCN(C(=O)c2cc3c(s2)CCC(CC)C3)CC1 (stereo unspecified)	46*	-17	-6	-1	-41
CCCc1nnc(NC(=O)c2nc(S(=O)(=O)Cc3cccc(C)c3)ncc2Cl)s1	-13	30*	-8	-1	-26
